Results as given in PubChem BioAssay.
Active and inactive are the calls of the source.

What was measured:
[1] = small molecules captured by biotinylated probe aFSTL3 – biochemical, small-molecule microarray, fluorescence 635/667, stem cell growth factor project, primary screen (AID 1064); conditions: higher = more signal;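 also: measures binding of the biotinylated anti-FSTL3 antibody to printed compounds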
[2] = binders from COS7 lysate, DM2A8 probe, primary screen, torsin A project, cell lysate, small-molecule microarray, fluorescence 635/667 (AID 1065); conditions: higher = more signal, COS7 lysate expressing mutant human TOR1A
[3] = small molecules captured by biotinylated probe aFGF2 – biochemical, small-molecule microarray, fluorescence 635/667, stem cell growth factor project, primary screen (AID 1067); conditions: higher = more signal;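 also: measures binding of biotinylated aFGF2 protein to printed compounds on slides; z-score merges feature fluorescence and signal-to-noise across triplicate slides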
[4] = small molecules captured by biotinylated probe aFGF10 – biochemical, small-molecule microarray, fluorescence 635/667, stem cell growth factor project, primary screen (AID 1071); conditions: higher = more signal;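 also: score merges 667 nm spot intensity and signal to noise from triplicate slides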
[5] = target: Neurogenic locus notch homolog protein 2 (Homo sapiens) (UniProt Q04721); experiment: small molecules binding Notch2 protein – biochemical, small-molecule microarray, 635 nm fluorescence, stem cell growth factors, primary screen (AID 1073); conditions: higher = more signal
Neurogenic locus notch homolog protein 2 (Homo sapiens), sequence (Q04721 whole entry, looked up, canonical isoform): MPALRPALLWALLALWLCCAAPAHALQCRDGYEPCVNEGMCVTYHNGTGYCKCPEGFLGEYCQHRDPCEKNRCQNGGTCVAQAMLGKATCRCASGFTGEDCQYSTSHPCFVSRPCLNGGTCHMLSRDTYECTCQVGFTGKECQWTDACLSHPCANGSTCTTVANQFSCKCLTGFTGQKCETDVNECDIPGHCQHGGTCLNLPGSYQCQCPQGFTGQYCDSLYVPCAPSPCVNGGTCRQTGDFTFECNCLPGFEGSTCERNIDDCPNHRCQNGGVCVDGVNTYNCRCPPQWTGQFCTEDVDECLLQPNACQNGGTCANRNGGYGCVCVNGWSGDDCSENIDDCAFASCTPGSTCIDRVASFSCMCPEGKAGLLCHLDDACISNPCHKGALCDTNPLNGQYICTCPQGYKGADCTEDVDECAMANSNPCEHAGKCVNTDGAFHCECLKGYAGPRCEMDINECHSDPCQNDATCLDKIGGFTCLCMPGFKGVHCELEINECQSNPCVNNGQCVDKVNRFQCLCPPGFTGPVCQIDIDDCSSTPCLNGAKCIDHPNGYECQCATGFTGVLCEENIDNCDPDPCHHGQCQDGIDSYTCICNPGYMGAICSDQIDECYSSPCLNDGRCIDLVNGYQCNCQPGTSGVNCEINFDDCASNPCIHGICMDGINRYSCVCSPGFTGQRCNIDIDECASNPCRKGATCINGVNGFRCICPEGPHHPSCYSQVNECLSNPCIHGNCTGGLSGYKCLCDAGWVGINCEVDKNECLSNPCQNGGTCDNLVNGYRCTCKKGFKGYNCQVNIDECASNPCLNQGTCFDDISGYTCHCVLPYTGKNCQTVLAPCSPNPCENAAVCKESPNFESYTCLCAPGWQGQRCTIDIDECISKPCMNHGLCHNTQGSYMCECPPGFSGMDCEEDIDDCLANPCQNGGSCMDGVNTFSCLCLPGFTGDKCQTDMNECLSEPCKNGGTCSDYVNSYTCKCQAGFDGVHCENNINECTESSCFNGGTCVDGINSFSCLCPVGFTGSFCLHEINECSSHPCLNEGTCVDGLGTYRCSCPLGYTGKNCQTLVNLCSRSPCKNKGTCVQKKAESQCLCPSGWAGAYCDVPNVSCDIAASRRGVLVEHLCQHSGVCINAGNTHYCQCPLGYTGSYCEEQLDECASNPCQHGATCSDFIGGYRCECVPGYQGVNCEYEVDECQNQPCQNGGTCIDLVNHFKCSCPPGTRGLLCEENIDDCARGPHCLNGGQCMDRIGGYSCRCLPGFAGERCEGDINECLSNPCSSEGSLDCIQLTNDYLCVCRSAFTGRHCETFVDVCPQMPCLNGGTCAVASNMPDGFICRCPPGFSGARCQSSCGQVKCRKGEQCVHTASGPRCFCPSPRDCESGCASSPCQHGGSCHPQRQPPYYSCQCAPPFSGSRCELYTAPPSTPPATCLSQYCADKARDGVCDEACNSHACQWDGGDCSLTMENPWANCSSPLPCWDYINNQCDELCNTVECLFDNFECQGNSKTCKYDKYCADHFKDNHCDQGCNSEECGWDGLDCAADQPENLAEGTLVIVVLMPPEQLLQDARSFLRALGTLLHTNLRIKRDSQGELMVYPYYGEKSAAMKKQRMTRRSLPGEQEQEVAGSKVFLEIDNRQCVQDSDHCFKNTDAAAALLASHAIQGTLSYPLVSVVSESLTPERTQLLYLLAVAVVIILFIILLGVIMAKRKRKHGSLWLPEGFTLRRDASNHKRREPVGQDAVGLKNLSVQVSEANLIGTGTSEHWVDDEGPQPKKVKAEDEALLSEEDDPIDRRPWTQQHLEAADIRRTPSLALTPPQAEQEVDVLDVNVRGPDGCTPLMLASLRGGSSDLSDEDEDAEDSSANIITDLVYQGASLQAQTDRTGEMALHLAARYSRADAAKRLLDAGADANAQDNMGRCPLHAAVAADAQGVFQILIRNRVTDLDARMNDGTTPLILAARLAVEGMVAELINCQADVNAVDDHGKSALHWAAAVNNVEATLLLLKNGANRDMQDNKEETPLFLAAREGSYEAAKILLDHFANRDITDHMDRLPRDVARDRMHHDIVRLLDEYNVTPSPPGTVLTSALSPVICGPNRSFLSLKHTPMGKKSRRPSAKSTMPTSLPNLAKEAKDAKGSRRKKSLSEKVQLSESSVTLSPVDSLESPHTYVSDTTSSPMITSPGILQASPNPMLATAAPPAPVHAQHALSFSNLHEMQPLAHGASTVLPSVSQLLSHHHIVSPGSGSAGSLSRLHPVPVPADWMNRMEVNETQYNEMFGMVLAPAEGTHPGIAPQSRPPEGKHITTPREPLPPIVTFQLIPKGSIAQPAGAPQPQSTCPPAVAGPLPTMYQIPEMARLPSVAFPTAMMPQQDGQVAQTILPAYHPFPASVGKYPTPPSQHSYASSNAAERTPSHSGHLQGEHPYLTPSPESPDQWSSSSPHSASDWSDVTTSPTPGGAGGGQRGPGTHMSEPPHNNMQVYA

[6] = target: Pro-neuregulin-1, membrane-bound isoform (Homo sapiens) (UniProt Q02297); experiment: small molecules binding neuregulin-1 protein – biochemical, small-molecule microarray, fluorescence 635/667, psychiatric disease protein project, primary screen (AID 1075); conditions: NRG1 binding, 635 nm fluorescence, higher = more signal;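 also: score combines 667 nm spot fluorescence with signal to noise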
Pro-neuregulin-1, membrane-bound isoform (Homo sapiens), sequence (Q02297 whole entry, looked up, the tested form may be a part, canonical isoform): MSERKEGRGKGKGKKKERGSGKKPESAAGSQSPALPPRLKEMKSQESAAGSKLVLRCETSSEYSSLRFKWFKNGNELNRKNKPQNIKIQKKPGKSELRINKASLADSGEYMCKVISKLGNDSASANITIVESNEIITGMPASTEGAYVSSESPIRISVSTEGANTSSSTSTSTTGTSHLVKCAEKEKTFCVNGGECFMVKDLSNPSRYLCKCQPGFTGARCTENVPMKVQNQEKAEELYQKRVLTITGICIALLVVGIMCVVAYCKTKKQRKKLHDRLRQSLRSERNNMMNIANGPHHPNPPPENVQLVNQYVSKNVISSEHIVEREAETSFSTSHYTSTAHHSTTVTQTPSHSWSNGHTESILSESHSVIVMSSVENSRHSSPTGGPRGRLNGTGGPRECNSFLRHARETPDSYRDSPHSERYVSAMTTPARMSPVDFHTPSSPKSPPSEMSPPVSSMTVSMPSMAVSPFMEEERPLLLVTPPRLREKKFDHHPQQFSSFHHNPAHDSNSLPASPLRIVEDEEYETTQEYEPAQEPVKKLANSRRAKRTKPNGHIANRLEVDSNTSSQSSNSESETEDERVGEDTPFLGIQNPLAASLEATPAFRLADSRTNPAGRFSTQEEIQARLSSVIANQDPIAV

[7] = tested on: Neuregulin-1 EGF-like domain; experiment: small molecules binding NRG1 EGF domain – biochemical, small-molecule microarray, 635 nm fluorescence, primary screen (AID 1081); conditions: higher = more signal;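 also: binding of the protein to compounds printed on small-molecule microarray slides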
[8] = FRG1 expression reporter modulators in myotubes – cell-based, C2C12 myotubes, firefly/Renilla luciferase, luminescence, FRG1 inhibition for FSHD, primary screen (AID 1084); conditions: FRG1 promoter luciferase, higher = more signal, called active from +8 up or from −8 down
[9] = small molecules captured by biotinylated probe aFST – biochemical, small-molecule microarray, fluorescence 635/667, stem cell growth factor project, primary screen (AID 1086); conditions: higher = more signal;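 also: score merges 667 nm fluorescence with signal-to-noise of each printed compound spot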
[10] = binders of probe aHhip on microarray, primary screen, stem cell growth factor project, biochemical, small-molecule microarray, fluorescence 635/667 (AID 1087); conditions: higher = more signal;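 also: score merges spot fluorescence at 667nm with spot signal to noise ratio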

Structure (SMILES) | composite z-score [1] | composite z-score [2] | composite z-score [3] | composite z-score [4] | composite z-score [5] | composite z-score [6] | composite z-score [7] | z-score [8] | composite z-score [9] | composite z-score [10]
Cc1ccc(S[C@]2(C(=O)NC(C)C)CC(=O)N(Cc3cc(C(F)(F)F)cc(C(F)(F)F)c3)[C@@H]2c2ccc(CO)cc2)cc1 | 0.0795 | -0.662 | -0.145 | -0.898 | -1.08 | 0.624 | 0.644 | 0.237 (inactive) | -0.803 | -0.236
NC(=O)[C@@]1(Cc2ccccc2)COC(c2ccc(OCCCO)cc2)=N1 | 0.634 | 0.758 | -0.0594 | -0.281 | 0.29 | 1.37 | 1.16 | 1.47 (inactive) | 0.252 | -0.0684
CC#CCO[Si](C#Cc1ccccc1)(C(C)C)C(C)C | 0.393 | -0.688 | -0.187 | -0.279 | 1.34 | -0.878 | -0.665 | 0.289 (inactive) | -0.217 | -0.134
COCCOC(=O)N1C(=O)[C@@]2(c3cc(C#CCNC(N)=O)ccc31)[C@H](C(N)=O)[C@H]1C(=O)O[C@H](c3ccccc3)[C@H](c3ccccc3)N1[C@@H]2c1ccccc1OCCO | -0.0102 | 0.176 | -0.0381 | 0.43 | 1.23 | 0.667 | 0.46 | 1.94 (inactive) | 0.931 | 0.107
COC(=O)C/C=C/C[C@]1(O)C(=O)N(C)c2ccccc21 | -0.408 | 0.598 | -0.148 | -0.294 | 0.223 | -0.419 | 0.797 | -1.59 (inactive) | 0.164 | -0.0708
CN(C)c1ccc(C(O)C2C=CC3C(=O)NC(=O)C3N2Nc2ccccn2)cc1 (stereo not given) | -0.142 | 1.55 | -0.0982 | 0.68 | 1.5 | 1.15 | 1.41 | 2.15 (inactive) | 0.995 | -0.134
C=C(COC)C(=O)CC[C@@H](OC(C)=O)c1cccc(OCCO)c1 | -0.0369 | -0.489 | -0.085 | 0.243 | -0.0381 | -0.372 | 0.691 | -0.721 (inactive) | -0.204 | -0.249
[N-]=[N+]=Nc1ccccc1C[C@@]1(C(N)=O)N=C(c2ccc(OCCCO)cc2)O[C@@H]1c1ccccc1N=[N+]=[N-] | 0.613 | 0.338 | -0.0751 | 0.684 | 1.45 | 0.467 | 1.26 | 0.0144 (inactive) | 0.493 | 0.0722
COc1ccc(CCNC(=O)[C@@]2(Cc3ccccc3I)c3ccccc3C(=O)N(C3CCCCC3)[C@H]2c2ccc(CO)cc2)cc1 | -0.0515 | -0.256 | -0.079 | -0.0337 | 0.281 | 0.56 | 0.897 | -4.25 (inactive) | 0.384 | -0.0645
O=C1[C@H]2C=C(I)[C@H](C[C@@H]2OCCOCCO)[C@@]12CO2 | -0.444 | 0.97 | -0.0877 | 0.454 | 0.67 | -0.183 | 0.653 | 0.843 (inactive) | -0.192 | 0.0722
Cc1ccc(N2C(=O)c3ccccc3[C@@H](C(=O)NCCCN(C)C)[C@@H]2c2ccc(CO)cc2)nc1 | 1.36 | -0.538 | 0.111 | -0.533 | -0.854 | 1.02 | 1.44 | 0.298 (inactive) | 0.282 | -0.757
COCCOC(=O)N1C(=O)[C@@]2(c3cc(C#CC4=CCCCC4)ccc31)[C@H](c1ccccc1OCCO)N1[C@H](c3ccccc3)[C@H](c3ccccc3)OC(=O)[C@H]1[C@@H]2C(=O)NC[C@H](O)c1ccccc1 | -0.223 | 0.123 | -0.0817 | 0.345 | 1.07 | 0.298 | 1.23 | 0.204 (inactive) | 0.635 | 0.115
COc1ccc(CCNC(=O)[C@@]2(Sc3ccc(C)cc3)CC(=O)N(Cc3ccccc3C(F)(F)F)[C@@H]2c2ccc(CO)cc2I)cc1 | 0.673 | -1.11 | -0.156 | 0.116 | -1.11 | 1.99 | 1.01 | -1.08 (inactive) | -0.261 | -0.236
